This passage reports growth inhibition results from PubChem BioAssay (NCI).

About 79,000 compounds went through this panel and 15% of them were active in at least one assay; those are over-represented in the sample as a whole. A number with no mark means an inactive call. Activity calls are given as the source filed them. Cut-off read from the data, not from the text of the source: active = growth inhibition above about 70%; inactive = the rest.

Experiment [1] is described as follows: NCI Yeast Anticancer Drug Screen. Data for the rad50 strain (AID 155).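 Note: 0% = growth of vehicle-only cultures of the same strain.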 The conditions noted are these: S. cerevisiae rad50 strain growth inhibition; at 50.0 µM; active compounds read high. A digest of the protocol: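 DNA repair mutant yeast, compound exposure, growth read-out; inhibition is taken relative to vehicle.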
The nature of experiment [2]: NCI Yeast Anticancer Drug Screen. Data for the mec2-1 strain (AID 157). The conditions noted are these: S. cerevisiae mec2-1 strain, at 50.0 µM, active compounds read high. Put shortly:
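Using mec2-1 yeast: add compound, measure growth, express inhibition versus vehicle-treated cultures.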

The nature of experiment [3]: NCI Yeast Anticancer Drug Screen. Data for the sgs1 mgt1 strain (AID 161).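 Note: 0% = growth of cultures given vehicle only.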 The conditions noted are these: S. cerevisiae sgs1 mgt1 strain, at 50.0 µM, active compounds read high. A digest of the protocol: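 This yeast growth screen uses a strain with defined DNA-repair lesions; compound-treated growth is compared with vehicle-treated growth.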
Experiment [4] is described as follows: NCI Yeast Anticancer Drug Screen. Data for the cln2 rad14 strain (AID 165).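 Note: 0% = growth equal to vehicle treated cultures.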 To be noted: S. cerevisiae cln2 rad14 strain, at 50.0 µM, active compounds read high. A digest of the protocol:
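Yeast strain cln2 rad14, bearing defects in cell cycle control and DNA repair, serves as the test system; values reflect growth inhibition compared with vehicle.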

Experiment [5] in a line: NCI Yeast Anticancer Drug Screen. Data for the bub3 strain (AID 167). To be noted: S. cerevisiae bub3 mutant strain, at 50.0 µM, active compounds read high. Put shortly: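 In this screen, a yeast mutant lacking normal mitotic checkpoint function is challenged with compound. Relative growth versus vehicle gives the inhibition value.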
The nature of experiment [6]: NCI Yeast Anticancer Drug Screen. Data for the mlh1 rad18 strain (AID 175). To be noted: S. cerevisiae mlh1 rad18 strain growth inhibition; at 50.0 µM; active compounds read high. A digest of the protocol: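 Steps: expose repair-defective yeast to compound; measure growth; express inhibition against vehicle-treated controls.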

Turning to `Cc1ccccc1NC(=O)C(=O)CC(=O)c1sc(Nc2ccccc2[N+](=O)[O-])nc1C`, the growth inhibition in experiment [1] was 8.8%; in experiment [2] it was -7.45%; in experiment [3], -7.4%; in experiment [4], -10.3%; in experiment [5] it was -0.3%; in experiment [6], -2.9%.
Regarding `OC1CCC(c2ccccc2)CC1` (stereo unspecified), the growth inhibition in experiment [1] was 29.1%; in experiment [2] it was 11.8%; in experiment [3], 19.9%; in experiment [4], 15.7%; in experiment [5], 4.75%; in experiment [6], 7.35%.
In the case of `C/C(=N\O)c1ccc(OCc2cc(C(F)(F)F)cc(C(F)(F)F)c2)cc1`, the growth inhibition in experiment [1] is -10.1%; in experiment [2] it was -26.2%; in experiment [3] it was -6.75%; in experiment [4], -1.5%; in experiment [5] it was -2.15%; in experiment [6], 7.5%.
As for `CC(C)C(=O)OCc1ccc(Cl)cc1`, the growth inhibition in experiment [1] is 29.8%; in experiment [2], 38.3%; in experiment [3], 21.8%; in experiment [4], 12.1%; in experiment [5], 26.8%; in experiment [6], 17.4%.
On to `O=C(NO)c1ccc(Cl)cc1Cl`, for which the growth inhibition in experiment [1] is 57.9%; in experiment [2], -0.8%; in experiment [3], 37.7%; in experiment [4], -11.9%; in experiment [5], 18.6%; in experiment [6], 43.7%.
Regarding `CCCCCCCCCCCC(=O)O` (tested in a mixture with another compound), the growth inhibition in experiment [1] is -15.7%; in experiment [2], 7.5%; in experiment [3], -41.6%; in experiment [4], -39.9%; in experiment [5], -32.6%; in experiment [6], -13.5%.
As to `COc1cc2c(c3c1c(=O)c1ccc(F)cc1n3C)C=CC(C)(C)O2`, the growth inhibition is -4.35% in experiment [1]; -28.6% in experiment [2]; -16.9% in experiment [3]; -23.9% in experiment [4]; -7.7% in experiment [5]; -5.6% in experiment [6].
Consider `O=NN(CCCl)C(=O)Oc1ccc2ccccc2c1`, for which the growth inhibition in experiment [1] is 29.4%; in experiment [2] it was -9.35%; in experiment [3], 16.1%; in experiment [4], -24.8%; in experiment [5], 6.2%; in experiment [6], -0.5%.
`CC12CC3CC(C)(C1)CC(CN=C(N)CS)(C3)C2`: the growth inhibition in experiment [1] is 98.9% (active); in experiment [2], 99.5% (active); in experiment [3], 99.5% (active); in experiment [4] it was 99.2% (active); in experiment [5], 99.2% (active); in experiment [6], 99.3% (active).
Turning to `CN(C)CC1(Cc2ccccc2)CCC(Cc2ccccc2)C1=O` (stereo unspecified), the growth inhibition in experiment [1] was 85.5% (active); in experiment [2], 63.4%; in experiment [3], 85.3% (active); in experiment [4] it was 54%; in experiment [5], 45.6%; in experiment [6], 86.3% (active).
In the case of `O=c1[nH]c(-c2cccc(F)c2)nc2ccccc12`, the growth inhibition was 16.9% in experiment [1]; -10.9% in experiment [2]; 3.1% in experiment [3]; 19.2% in experiment [4]; -7.4% in experiment [5]; 10.2% in experiment [6].
As to `CC(C)(C)C1=CC(=O)OC1(Cl)C(C)(C)C` (stereo unspecified), the growth inhibition was -0.65% in experiment [1]; 6.8% in experiment [2]; -1.05% in experiment [3]; 8.8% in experiment [4]; 13.8% in experiment [5]; -9.05% in experiment [6].
Consider `ClC(Cl)(Cl)C(c1ccc(Br)cc1)c1ccc(Br)cc1`, for which the growth inhibition was -18.1% in experiment [1]; -29.5% in experiment [2]; 1.15% in experiment [3]; -43.3% in experiment [4]; 16.8% in experiment [5]; -0.25% in experiment [6].
Consider `CCN(Cc1ccc(CN(CC)C(=O)c2sc3ccccc3c2Cl)cc1)C(=O)c1sc2ccccc2c1Cl`, for which the growth inhibition was -3.5% in experiment [1]; -19.6% in experiment [2]; -7.35% in experiment [3]; -1.4% in experiment [4]; -11.4% in experiment [5]; -4.55% in experiment [6].
Take `Cc1c2ccccc2nc(CSCC(O)CO)[n+]1[O-]` (stereo unspecified): the growth inhibition in experiment [1] is -8.4%; in experiment [2] it was 10.7%; in experiment [3], 12.3%; in experiment [4], -55.6%; in experiment [5], 14.4%; in experiment [6], 6.85%.
Consider `Cc1cn(C2CC(N)C(C(=O)NCC(=O)O)O2)c(=O)[nH]c1=O` (stereo unspecified), for which the growth inhibition is -19.9% in experiment [1]; -54.5% in experiment [2]; -0.6% in experiment [3]; 2.65% in experiment [4]; -40.1% in experiment [5]; -26.1% in experiment [6].
For the molecule `Cn1c(=O)n2c(-c3ccccc3)c(-c3ccccc3)n2c1=O`, the growth inhibition in experiment [1] is 6.85%; in experiment [2], -19.6%; in experiment [3], -23.8%; in experiment [4] it was 0.5%; in experiment [5] it was -25.9%; in experiment [6], -28.9%.
As for `O=C(O)c1c[nH]c2cc(O)ccc2c1=O`, the growth inhibition was -0.5% in experiment [1]; 3.3% in experiment [2]; -4.75% in experiment [3]; -6.5% in experiment [4]; 15.3% in experiment [5]; -2.7% in experiment [6].
`O=C1NC(=O)C(c2cccc(F)c2)N1` (stereo unspecified): the growth inhibition in experiment [1] is -12.1%; in experiment [2] it was -12.3%; in experiment [3], 9.7%; in experiment [4], -9%; in experiment [5], 4.7%; in experiment [6], -7.7%.
Take `CC1C=CC(C)N(c2nnnn2C)N1c1nnnn1C` (stereo unspecified): the growth inhibition in experiment [1] was -11.6%; in experiment [2], 9.75%; in experiment [3], 14.9%; in experiment [4], -6.3%; in experiment [5] it was -2.6%; in experiment [6], -3.9%.
Regarding `COc1ccc(CCNC(=O)CCC2CCN(CCc3ccc(OC)c(OC)c3)CC2)cc1OC`, the growth inhibition is 16.2% in experiment [1]; -2.05% in experiment [2]; 1.65% in experiment [3]; 22.4% in experiment [4]; -1.5% in experiment [5]; 3.6% in experiment [6].
